Assay outcomes as filed in PubChem BioAssay.
Most compounds without a hit are left out; they make up all but 12% or so of the library.
JMJD2A Tudor – blocks the human JMJD2A Tudor domain; AlphaScreen JMJD2A-Tudor / H3K4me3 peptide binding; Potency, µM (doses to about 114 µM), most hits filed as inhibitors; 390,000 compounds, 4.4% hits; also: nearly all actives have a fitted effect of over 50% in size
G9a block – G9a (human) methyltransferase inhibition; Q96KQ7; 350,000 compounds, 8.8% hits; Potency, µM (series often up to 102 µM), actives largely listed as inhibitors; G9a H3K9 monomethylation, AlphaScreen, 2 h; also: nearly all actives have a fitted effect of over 75% in size
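Readings reflect AlphaScreen signal from monomethyl-H3K9 antibody detection. HMT at 20 nM; substrate b-H3K9 500 nM; cofactor SAM 20 uM; 2 h RT reaction; compounds tested as titrations in qHTS with 15 min preincubation.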
BAZ2B block – inhibitors of human BAZ2B bromodomain; Q9UIF8; AlphaScreen BAZ2B-H3K14Ac peptide displacement; Potency, µM (highest dose often 114 µM), actives largely listed as inhibitors; 360,000 compounds, 4.4% hits; AID 504333; also: nearly all actives have a fitted effect of over 60% in size
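Complex of BAZ2B and biotin-H3K14Ac (50 nM apiece) forms over 30 min at RT, then faces library compounds up to 110 uM for another 30 min; AlphaScreen beads added, 20 min dark incubation, luminescence read.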
PI5P4Ka inh – blocks human PI5P4K alpha kinase activity. PI5P4Kalpha enzyme, ADP-Glo luminescence, 60 min; hits give low values. max response, %. 330,000 compounds, 1.2% hits. AID 652105; active = max response of -50% or lower; inconclusive = between -30% and -50%; inactive = -30% or higher; also: value at the top dose of about 77 µM
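Enzyme plus substrate dispensed, test compounds pinned in, then ATP (5 microM final) added. After 60 min at RT, ADP-Glo reagent 1 for 45 min and reagent 2 for 30 min preceded luminescence imaging.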
HP1b chromo inh – inhibitors of HP1-beta chromodomain binding to methylated histone tails; AlphaScreen HP1-beta / biotin-H3K9me3 peptide binding; 390,000 compounds, 0.56% hits; P83916; Potency, µM (top dose mostly 114 µM), usual class: inhibitors; AID 540317; also: nearly all actives have a fitted effect of over 70% in size
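HP1-beta protein (50 nM final) preincubated 30 min at room temperature with biotinylated H3(1-18)K9me3 peptide (50 nM) in PBS pH 7.4, 0.01% Tween-20, then compound added for 30 min. AlphaScreen streptavidin donor/nickel chelate acceptor beads (10 ug/mL final), 30 min dark, luminescence read.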
PLK1 PBD inh – blocks phosphopeptide binding to human PLK1 polo-box domain; P53350; Plk1 PBD binding of FITC phosphopeptide, fluorescence polarization; Potency, µM, most hits filed as inhibitors; 360,000 compounds, 2.8% hits; AID 720504; also: series mostly up to about 57 µM; nearly all actives have a fitted effect of over 65% in size
Target sequence (P53350 whole entry, looked up, the tested form may be a part): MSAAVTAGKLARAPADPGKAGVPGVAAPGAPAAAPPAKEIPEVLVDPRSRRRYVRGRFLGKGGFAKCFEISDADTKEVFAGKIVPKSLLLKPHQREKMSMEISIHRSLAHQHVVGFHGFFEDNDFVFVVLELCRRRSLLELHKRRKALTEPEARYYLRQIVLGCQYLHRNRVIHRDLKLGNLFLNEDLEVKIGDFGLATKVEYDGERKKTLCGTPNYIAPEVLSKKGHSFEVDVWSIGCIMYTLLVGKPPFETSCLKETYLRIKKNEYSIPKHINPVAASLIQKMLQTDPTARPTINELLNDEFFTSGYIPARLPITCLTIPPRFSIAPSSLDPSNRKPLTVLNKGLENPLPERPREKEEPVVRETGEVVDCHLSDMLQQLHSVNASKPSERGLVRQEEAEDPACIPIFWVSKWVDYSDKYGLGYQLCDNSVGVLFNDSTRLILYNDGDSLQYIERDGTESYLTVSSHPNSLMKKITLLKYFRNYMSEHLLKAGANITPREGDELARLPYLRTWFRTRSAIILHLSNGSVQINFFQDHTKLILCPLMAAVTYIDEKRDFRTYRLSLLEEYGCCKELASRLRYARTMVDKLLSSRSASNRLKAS
Each line names hits and unclear results; the compound was inactive in the other large screens. Unless noted, calls follow the shape of the dose curve; as a rule, active = well fitted curve in the direction sought with a large enough effect; inconclusive = small, poorly fitted or top-dose-only effect, or another doubt; inactive = no such curve, though single readings can be large; an effect the other way counts as inactive or inconclusive.

O=C(Nc1nccs1)c1nc[nH]c1C(=O)N1CCN(c2ccccc2)CC1	JMJD2A Tudor 32µM (no result: G9a block, BAZ2B block)
CC1C=CC=CC=CC=CC=CC=CC=CC(OC2OC(C)C(O)C(N)C2O)CC2OC(O)(CC(O)CC(O)C(O)CCC(O)CC(O)CC(=O)OC(C)C(C)C1O)CC(O)C2C(=O)O (stereo not drawn)	JMJD2A Tudor 11µM, PLK1 PBD inh inconclusive (no result: G9a block, BAZ2B block)
CCCCOc1ccc(S(=O)(=O)Nc2ccc(-c3ccc(N4CCC(C)CC4)nn3)cc2)cc1	none (no result: PI5P4Ka inh, PLK1 PBD inh)
CCOC(=O)c1c(C)n(C)c2ccc(O)c(CN3CCCCC3)c12	G9a block inconclusive
COC(=O)Cn1c(=NC(=O)c2ccc3c(c2)OCCO3)sc2ccccc21	none (no result: PI5P4Ka inh, PLK1 PBD inh)
O=[N+]([O-])c1ccc(N2CCN(c3ccccc3F)CC2)c(S(=O)(=O)N2CCOCC2)c1	JMJD2A Tudor inconclusive, G9a block 20µM
COc1ccc(-c2nnc3ccc(SCC(=O)N4CCCCC4)nn23)cc1OC	G9a block inconclusive
O=C(CSc1ncnc2c1oc1ccccc12)NCc1ccco1	G9a block 14µM, BAZ2B block 50µM (no result: PI5P4Ka inh)
Cc1cc(OCC(=O)Nc2ccc(N3CCCC3)cc2)cc(C)c1Cl	JMJD2A Tudor inconclusive, BAZ2B block inconclusive
Nc1sc(-c2ccccc2)cc1C(=O)N1CCNCC1	PLK1 PBD inh inconclusive (no result: JMJD2A Tudor, G9a block, BAZ2B block, HP1b chromo inh)
CCCCN1C(=S)SC(C)(C)C1/[N+]([O-])=C/c1cccnc1 (stereo not drawn)	none
O=C(CN1CCOCC1)Nc1nc2ccc([N+](=O)[O-])cc2s1	JMJD2A Tudor 10µM
CN(C)CCN(C(=O)c1ccc(N2C(=O)CCC2=O)cc1)c1nc2cc3c(cc2s1)OCO3	G9a block 39.8µM (no result: BAZ2B block)
Cc1ccc(C2CC(=O)NC(SCc3ccccc3)=C2C#N)o1 (stereo not drawn)	JMJD2A Tudor inconclusive, G9a block inconclusive, BAZ2B block 31.6µM (no result: PI5P4Ka inh)
Cc1cccc(Oc2ccc(NC(=O)CCC(=O)OCC(=O)c3ccc(Br)cc3)cc2)c1C	none (no result: PI5P4Ka inh, PLK1 PBD inh)
C[N+]1(CCCCC[N+]2(C)CCCC2)CCCC1	none (no result: JMJD2A Tudor, BAZ2B block, PI5P4Ka inh, HP1b chromo inh, PLK1 PBD inh)
CC(C)(C)c1cc(CCC(=O)Nc2ccncc2)cc(C(C)(C)C)c1O	none (no result: G9a block, BAZ2B block)
CCOCCc1nn2c(=O)cc(COC(=O)CNC(=O)c3ccc(F)cc3)nc2s1	none (no result: PI5P4Ka inh, PLK1 PBD inh)
N/C(=N\NS(=O)(=O)c1ccccc1Cl)c1ccccn1	none (no result: G9a block, BAZ2B block)
Cc1cc(Cl)c(OCCCN2CCCCC2)c(Br)c1	JMJD2A Tudor 28µM, G9a block inconclusive, BAZ2B block 50µM, HP1b chromo inh inconclusive
CC1CN(C(=O)c2cc(-c3ccc(Cl)s3)nc3ccccc23)CC(C)O1 (stereo not drawn)	none
COCCNc1oc(-c2ccccc2Cl)nc1S(=O)(=O)c1ccc(C)cc1	none (no result: G9a block, BAZ2B block)
CN(CCOc1ccccc1)Cc1ccccc1	none (no result: JMJD2A Tudor, G9a block, BAZ2B block, HP1b chromo inh)
C#CCOCCOCCOCCNc1nc(N2CCN(C(=O)[C@H](CCCCN)n3cc(CCC(=O)O)nn3)CC2)nc(N2CCN(C(=O)[C@H](Cc3ccc(O)cc3)n3cc(CCO)nn3)CC2)n1	none (no result: G9a block, BAZ2B block)
Cn1cccc1-c1nc2ccc(NC(=O)c3cccs3)cc2[nH]1	JMJD2A Tudor 56µM, G9a block inconclusive, BAZ2B block 35µM, HP1b chromo inh 50µM
CNS(=O)(=O)c1cccc(C(=O)OCC(=O)c2ccc(S(=O)(=O)N3CCCCC3)cc2)c1	G9a block 28.2µM, PI5P4Ka inh -55.6
CCOC(=O)c1c(C)[nH]c(C)c1S(=O)(=O)N1CCC(C(=O)Nc2ccccc2CC)CC1	none (no result: PI5P4Ka inh, PLK1 PBD inh)
CCCCn1c(N)c(N(CCOC)C(=O)C2CCN(C(=O)c3ccc(Cl)cc3)CC2)c(=O)[nH]c1=O	G9a block 56µM
O=C1c2cccc3c([N+](=O)[O-])ccc(c23)C(=O)N1Cc1cccnc1	G9a block inconclusive, BAZ2B block 39.8µM, HP1b chromo inh inconclusive, PLK1 PBD inh inconclusive
CSC1=NC2(CCCCC2)C2=C(CCCC2)N1	G9a block 44.7µM (no result: PI5P4Ka inh)
COc1ccc(-n2ncc(C(=O)NCc3ccc4c(c3)OCO4)c2C2CCN(C(=O)OC(C)(C)C)CC2)cc1	none (no result: PI5P4Ka inh, PLK1 PBD inh)
COC(=O)CN1C(=S)N(c2ccc(Cl)cc2)C(=O)C1CC(=O)Nc1ccc(F)cc1 (stereo not drawn)	G9a block 50µM
c1ccc(N2CCN(c3nc(NCc4ccco4)c4ccccc4n3)CC2)cc1	JMJD2A Tudor 50.1µM, G9a block 44.7µM, BAZ2B block 44.7µM
Cc1ccc(C)c(Cn2c(=O)n(CCCC(=O)NCc3ccc4c(c3)OCO4)c(=O)c3sccc32)c1	none (no result: PI5P4Ka inh, PLK1 PBD inh)
CC(C)c1nnc(N2C(=O)C(O)=C(C(=O)c3cccs3)C2c2ccccc2)s1 (stereo not drawn)	G9a block 25µM, BAZ2B block 79µM, PLK1 PBD inh inconclusive
Cc1nc2cc(C(=O)O)ccc2n1-c1ccccc1	G9a block inconclusive
CC(=O)C1=CCC(c2ccccc2)N(S(=O)(=O)c2ccccc2)C1 (stereo not drawn)	none (no result: JMJD2A Tudor, G9a block, BAZ2B block, HP1b chromo inh)
Cn1cnnc1SCC(=O)c1ccc(O)c(O)c1	G9a block 7.1µM, BAZ2B block inconclusive
Cc1cc([N+](=O)[O-])c(C)cc1-c1ccc(/C=N/NC(=O)c2cccnc2)o1	G9a block 45µM, BAZ2B block inconclusive, PLK1 PBD inh inconclusive
Cc1ccc(S(=O)(=O)N2CCN(C(=O)COC(=O)c3cncc(Br)c3)CC2)c(C)c1	none (no result: G9a block, BAZ2B block)
Cc1cccc2nc(CSc3nnc(N)s3)cn12	G9a block 32µM
CN(CCc1ccccn1)c1ccccc1	none (no result: G9a block, BAZ2B block)
O=C(CSc1nc(-c2ccc(F)cc2)[nH]c1-c1ccccc1)Nc1ccccc1	none (no result: PI5P4Ka inh, PLK1 PBD inh)
COC(=O)c1ccc(NC(=S)NC2c3ccccc3CC2O)cc1 (stereo not drawn)	G9a block 50µM
Cn1cc(S(=O)(=O)N2CCCCC2)cc1C(=O)N1CCN(c2ccccc2F)CC1	none (no result: PI5P4Ka inh, PLK1 PBD inh)
COc1ccc(S(=O)(=O)Nc2nc3ccccc3nc2Nc2cccc(C(=O)O)c2)cc1	G9a block 45µM, PLK1 PBD inh inconclusive
O=C(CSc1cccc2cccnc12)OCC(=O)c1ccc(Br)cc1	none
